Source: PubChem
A selection: hits, their analogues and other compounds. The true share with any hit is near 12%.
HP1b binding inh = blocks HP1-beta chromodomain binding to methylated histone tails | P83916 | AlphaScreen HP1-beta / biotin-H3K9me3 peptide binding | Potency, µM (top dose mostly 114 µM), for the others: top-dose activity change, negative = inhibition, most hits filed as inhibitors | hit rate 0.56% among 390,000 | AID 540317; further: nearly all actives have a fitted effect of over 70% in size
Target sequence (P83916 whole entry, looked up): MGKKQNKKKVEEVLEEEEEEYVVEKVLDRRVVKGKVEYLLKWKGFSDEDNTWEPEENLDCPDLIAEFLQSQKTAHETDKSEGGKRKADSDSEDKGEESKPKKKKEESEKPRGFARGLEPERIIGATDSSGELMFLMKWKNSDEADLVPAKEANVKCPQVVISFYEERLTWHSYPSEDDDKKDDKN
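HP1-beta protein (50 nM final) preincubated 30 min at room temperature with biotinylated H3(1-18)K9me3 peptide (50 nM) in PBS pH 7.4, 0.01% Tween-20, then compound added for 30 min. AlphaScreen streptavidin donor/nickel chelate acceptor beads (10 ug/mL final), 30 min dark, luminescence read.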
BAZ2B block = blocks human BAZ2B; AlphaScreen BAZ2B-H3K14Ac peptide displacement; hit rate 4.4% among 360,000; Q9UIF8; Potency, µM (series often up to 114 µM), for inactives: at the highest dose activity change, negative = inhibition, most hits filed as inhibitors; further: on the % scale 0 is the no-effect control and ±100 the full control effect; nearly all actives have a fitted effect of over 60% in size
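Multi-concentration screen (max 110 uM) measuring displacement of acetylated histone H3 peptide from BAZ2B by AlphaScreen, using 50 nM protein, 50 nM peptide and 10 ug/mL streptavidin donor plus Ni-chelate acceptor beads.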
JMJD2A Tudor = JMJD2A Tudor domain (human) inhibition; O75164; AlphaScreen JMJD2A-Tudor / H3K4me3 peptide binding; Potency, µM (top dose mostly 114 µM), for the others: top-dose activity change, negative = inhibition, most hits filed as inhibitors; hit rate 4.4% among 390,000; further: on the % scale 0 is the no-effect control and ±100 the full control effect; nearly all actives have a fitted effect of over 50% in size
L3MBTL1 inh = blocks human L3MBTL1; Q9Y468; hit rate 0.66% among 230,000; AlphaScreen L3MBTL1–H3K9me1 peptide binding; Potency, µM (highest dose often 57.1 µM), for the others: at the top dose activity, negative = inhibition, actives largely listed as inhibitors; further: on the % scale 0 is the no-effect control and ±100 the full control effect; nearly all actives have a fitted effect of over 60% in size
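L3MBTL1 50 nM + b-AHA-H3(1-15)K9me1 75 nM, 30 min RT; compound added, 30 min RT; streptavidin donor/Ni-chelate acceptor beads 10 ug/mL each final, 30 min RT dark; AlphaScreen read.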
Sfp inh = Sfp phosphopantetheinyl transferase inhibition; hit rate 3.5% among 310,000; Potency, µM, without a hit: largest response in the series, negative = inhibition, hits mostly inhibitors; AID 1490; Biochemical Sfp PPTase activity, qHTS;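 further: the enzyme is Sfp with the accession as filed and its product quenches rhodamine fluorescence; 0% = enzyme reaction without inhibitor and -100% = no enzyme wells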
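After 15 min at room temperature with compound, 15 nM Sfp received 5 uM rhodamine-CoA plus 12.5 uM BHQ-2-ybbR (50 mM Hepes pH 7.6, 10 mM MgCl2). Rate came from the fluorescence difference over 30 min, ex 525/em 598 nm.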
G9a inh = blocks human histone lysine methyltransferase G9a; hit rate 8.8% among 350,000; Potency, µM (top dose mostly 102 µM), for inactives: top-dose activity, negative = inhibition, actives largely listed as inhibitors; Q96KQ7; G9a H3K9 monomethylation, AlphaScreen, 2 h; further: on the % scale 0 is the no-effect control and ±100 the full control effect; nearly all actives have a fitted effect of over 75% in size
Target sequence (Q96KQ7 913-1193 limits assumed): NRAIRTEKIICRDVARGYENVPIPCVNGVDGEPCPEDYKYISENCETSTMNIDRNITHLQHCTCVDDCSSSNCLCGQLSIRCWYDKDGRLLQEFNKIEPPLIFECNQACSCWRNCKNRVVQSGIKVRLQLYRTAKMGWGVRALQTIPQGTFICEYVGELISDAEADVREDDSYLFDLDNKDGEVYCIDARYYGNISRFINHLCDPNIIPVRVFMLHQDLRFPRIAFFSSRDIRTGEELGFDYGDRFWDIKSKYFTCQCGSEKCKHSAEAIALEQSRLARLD
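Quantitative HTS format: methyltransferase activity on a biotin-tagged H3K9 peptide is measured by AlphaScreen, using a rabbit anti-monomethyl-H3K9 antibody with streptavidin donor and anti-IgG acceptor beads. Final levels are 20 nM enzyme, 500 nM peptide, 20 uM SAM; 2 h RT.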
* marks the source's active call; other numbers are inactive results; ? = inconclusive; · = not tested or not shown; ! = repeats disagree; [ ] = dose if it differs, or a comment. The call rests on the fitted dose curve; in most records, active means well fitted curve in the direction sought with a large enough effect; inconclusive means small, poorly fitted or top-dose-only effect, or another doubt; inactive means no such curve, though single readings can be large; an effect the other way counts as inactive or inconclusive. Potency means the concentration at half of the fitted maximal effect.

SMILES | HP1b binding inh | BAZ2B block | JMJD2A Tudor | L3MBTL1 inh | Sfp inh | G9a inh
NC(=O)CC(NC(=O)Cc1ccc(Br)cc1)c1ccc(NCCN2CCCC2)c([N+](=O)[O-])c1 (stereo not given) | 34% | -5% | -14% | 0% | 11% | ·
Cc1cc2ccccc2n1CCNC(=O)c1cccs1 | ? | ? | ? | -17% | -15% | 35µM*
O=C(O)c1cc2c(cc1NC(=O)c1ccccc1C(F)(F)F)OCCCO2 | 25% | -26% | -7% | · | 11% | 1%
Cc1ccc(CSc2ncnc3c2cnn3-c2ccccc2)cc1 | 144% | 58% | 34% | 6% | -1% | 133%
CC1(C)CC(=O)C2=C(C1)Nc1ccccc1NC2 | 52% | -13% | -3% | 12% | 10% | 7%
O=c1[nH]c(=S)c2[nH]c(=S)n(-c3ccccc3)c2[nH]1 | ? | · | 20µM* | · | · | ·
CCOC(=O)c1c(-c2ccccc2)oc2ccc(O)c(CN3CCN(C)CC3)c12 | -8% | -38% | -27% | -11% | 6% | 50µM*
c1ccc2c(c1)ncn2CCOCCOCCn1cnc2ccccc21 | 25% | 71µM* | -18% | -19%[11.4 µM] | 2% | ?
O=C1NC(=Nc2ccccc2)S/C1=C\c1ccccc1 | 48% | -32% | -16% | 5%[2.29 µM] | 17% | -2%[0.501 µM]
Cc1ccc(Cl)cc1N1CCN(C(=O)c2cc(S(=O)(=O)N3CCCC3)c[nH]2)CC1 | -1% | -35% | -31% | · | · | -22%[59 µM]
O=C(CCCOc1ccccc1)NNC(=O)c1ccncc1 | -8% | · | -9% | 3% | · | ·
C=CC[C@@H](CC(=O)OC(C)(C)C)C(=O)OC[C@@H]1CCCN1C(=O)[C@@H](CC=C)CC(=O)N(CCO)Cc1ccccc1 | 23% | · | -11% | -6% | · | ·
CC1=Nc2ccc(C)cc2/C1=C/c1c(N)n2nc(CC(=O)N3CCOCC3)sc2nc1=O | 28% | -35% | -4% | · | 9% | ?
Cc1cc(C(=O)N/N=C/c2cc(N=Nc3ccccc3)ccc2O)n[nH]1 | 5% | -32% | ? | -17% | -14% | 50µM*
O=c1cc(-c2ccc(O)cc2)oc2c(O)c(O)c(O)c(O)c12 | ? | 45µM* | 40µM* | 3.2µM* | 4.5µM* | 20µM*
CN1CC=C2C(C#N)=C(N)C(C#N)(C#N)C(Cc3ccccc3)C2C1 (stereo not given) | 22% | -8% | -12% | -4% | 7% | -29%[12.7 µM]
O=C(CC1C(=O)NCCN1CC1CCCCC1)NCc1cc(F)ccc1F (stereo not given) | -13% | -3% | 11µM* | 7% | -3% | ·
C/C(N)=C(/C#N)C(=O)CSc1nc2ccccc2[nH]1 | ? | ? | 79µM* | · | 2% | ?
Cc1nn(CCc2n[nH]c(=S)n2C2CCCCC2)c(C)c1Br | 35% | -7%[57.1 µM] | 79µM* | 1% | -13% | 2.5µM*
CCOC(=O)c1c(C)[nH]c(C)c1S(=O)(=O)N1CCN(c2ccc(F)cc2)CC1 | 41% | 71µM* | 4% | · | 10% | ·
COC(=O)c1ccccc1NC(=S)N(Cc1ccc2c(c1)OCO2)Cc1cc2ccc(OC)cc2[nH]c1=O | 28% | ? | -27%[57.1 µM] | -9% | -2% | 0.28µM*
NC(=O)C1(N2CCCCC2)CCN(C(=O)Nc2ccc(F)cc2)CC1 | 38% | 12% | -9% | · | · | 2%[59 µM]
COc1ccc(NC(=O)Cn2c(CCC(=O)O)ccc2-c2ccccc2)cc1Cl | 0% | -33% | -31% | · | · | -37%[59 µM]
Cc1ccc2cccc(NC(=O)C(F)(F)F)c2n1 | 70% | 1% | -28% | -2% | -2% | -3%[12.7 µM]
Cc1[nH]c(=S)c(C#N)c(-c2ccco2)c1C(=O)N(C)C | -25% | -36% | 4µM* | -11% | 10µM* | 3.5µM*
SMILES | HP1b binding inh | BAZ2B block | JMJD2A Tudor | L3MBTL1 inh | Sfp inh | G9a inh
Cc1cccc(NC(=O)Cc2coc3ccc4ccccc4c23)n1 | ? | 9% | ? | · | 56µM* | ?
O=C1CSCc2nc3ccccc3n21 | 15% | · | 20µM* | · | · | ·
COC(=O)C1Sc2[nH]c(=O)sc2C(c2ccc(Cl)cc2)C1C(=O)OC (stereo not given) | -1% | ? | ? | -5% | -12% | ?
Cc1ccc(-c2c(C#N)c(N)nc3c2CCCCC3)o1 | 35% | 3% | -14% | -6% | 50µM* | 79µM*
CCC(=Nc1ccc(N)cc1)C1=C(O)C(C(=O)OC)C(C)(C)CC1=O (stereo not given) | -13% | ? | -35% | 28µM* | 45µM* | 50µM*
Cc1cc(N2C(=O)C3C4C=CC(C4)C3C2=O)no1 (stereo not given) | 36% | -3% | -7% | 4%[11.4 µM] | 12% | 13%[12.7 µM]
COC(=O)CCC(=O)NC(=S)Nc1ccc(S(=O)(=O)Nc2cc(OC)nc(OC)n2)cc1 | 29% | -19% | -6% | 3% | -3% | 50µM*
Cc1ccc2nc(-c3ccc(NC(=O)CCN4C(=O)c5ccccc5C4=O)cc3)sc2c1 | 33% | -19% | -8% | 1% | 79µM* | 45µM*
CC(=O)Nc1ccc(NC(=O)C(C)Sc2n[nH]c(-c3ccc(C)cc3)n2)cc1 (stereo not given) | -3% | 10% | -24% | -2% | · | 40µM*
Cc1ccc(S/C(=N/S(=O)(=O)c2ccc(Cl)cc2)c2ccccc2)cc1 | 57%[57 µM] | · | 11%[57.1 µM] | · | · | ·
COc1ccc(-c2nc3scc(CCNS(=O)(=O)c4ccc(F)cc4F)n3n2)cc1OC | 10% | -10% | -14% | · | · | 2%[59 µM]
O=C(CCC(=O)Nc1ccccc1)NNS(=O)(=O)c1ccc(Cl)cc1 | 28% | -19% | ? | · | 56µM* | 6.3µM*
CC(OCc1ccccc1)C(NC(=O)OC(C)(C)C)C(=O)NC1COC2CC(n3ccc(=O)[nH]c3=O)OC12 (stereo not given) | 15% | · | -5% | · | -1% | ·
Cn1cc(-c2nc3cnc(Oc4ccccc4)nc3n(CCC#N)c2=O)c2ccccc21 | · | · | · | · | 6% | -1%[12.7 µM]
Cc1c(Br)c(=O)oc2c(C)c(O)ccc12 | 62% | 11% | -6%[57.1 µM] | -5% | 2% | 21%[59 µM]
Cc1ccc(C)c(N2CCN(S(=O)(=O)c3c(C)[nH]c(C)c3C(=O)N3CCCCC3)CC2)c1 | 34% | -31% | -27% | · | 12% | -1%[59 µM]
CN1CCN(c2ccc([N+](=O)[O-])c(-n3nc(-c4ccccc4)c4ccccc4c3=O)c2)CC1 | -47% | 35µM* | 40µM* | -11% | -2% | 45µM*
CSc1ccccc1NC(=O)CSCc1nc2sc(C)c(C)c2c(=O)[nH]1 | 6% | 7% | -15% | 7% | · | ?
